Screens from PubChem.
Only a sample is shown.
aSyn UTR act: Activators working through SNCA 5'UTR binding (MLPCN); AID 1814; activity score, % (tested at 7.5 µM), hits read low; actives 7.1% (n = 300,000); alpha-synuclein 5'UTR reporter, activators screen; in the data active means activity score below about -60%
Numbers stand for hits; – = inactive.

SMILES | aSyn UTR act
O=C(/C=C/c1ccnc2ccccc12)c1cccs1 | -79.9
COc1ccc(-c2nc(CS(=O)CC(=O)NCCC3=CCCCC3)c(C)o2)cc1 (centres undefined) | -86
O=C(/C=C/c1ccc2c(c1)OCO2)NCc1ccco1 | -68.1
C/C(=N\NC(=O)c1ccccc1F)c1cccc(NC(=O)c2ccccc2)c1 | -94.0
Cc1nc2ccc(NC(=O)COc3ccccc3F)cc2s1 | -132.9
CCC(=O)Nc1cc(C)c(NC(=O)c2ccccc2OC)cn1 | -70.4
COc1ccccc1NC(=S)NCc1ccccn1 | -80
O=C(NCCc1ccccc1)c1ccc(Cl)cc1[N+](=O)[O-] | -167
Brc1ccc2nc(N3CCN(c4ccccc4)CC3)sc2c1 | -143
O/N=C/c1ccc2ccccc2n1 | -79
Cc1ccc(NC(=O)Nc2cccc([N+](=O)[O-])c2)nc1 | -113
Cc1ccccc1NC(=O)C1Cc2ccccc2CN1C(=O)c1ccco1 (centres undefined) | -132.0
COc1ccc(NC(=O)Nc2nnc(-c3ccncc3)s2)cc1 | -100
Cc1ccc(NC(=O)c2cccnc2)c([N+](=O)[O-])c1 | -63.1
CCN(CC)C(=O)Cn1cc(S(=O)(=O)CC(=O)Nc2ccc3c(c2)OCCO3)c2ccccc21 | -82
Cc1ccc(C(=O)Sc2cccccc2=O)cc1 | -109
Cc1nn(-c2ccc(Cl)c(Cl)c2)c(=O)c2ccccc12 | -64
CC(=O)COC(=O)c1ccc2noc(-c3ccccc3)c2c1 | -78
COc1ccccc1N1CCN(C(=O)CSc2ncccc2-c2nc3ccccc3[nH]2)CC1 | -68
O=c1c(Br)c(N2CCOCC2)cnn1-c1ccccc1 | -144
O=C(Nc1ccc(Cl)c([N+](=O)[O-])c1)c1ccco1 | -67
Cc1cc(CN(C)C(=O)c2ccc3nc(Cc4ccccc4F)oc3c2)on1 | -62.2
COc1cccc(NC(=S)NN=C2CCCCCC2)c1 | -146
COc1ccc2nc(Nc3ccccc3)sc2c1 | -119
Cc1ccc(NC(=O)Cn2nnc(-c3ccccc3NC(=O)c3cccs3)n2)cc1 | –
SMILES | aSyn UTR act
Cn1cc(C(=O)c2ccc(Cl)cc2Cl)cc1C(=O)N/N=C(\N)COc1ccc(Cl)cc1Cl | –
O=C(Nc1cnc2ccccc2c1)N1CCOCC1 | -109.1
CCOc1ccc(N2C(N)=NC(N)=NC2(C)C)cc1 | –
CCc1ccc(OCc2ccc(C(=O)OC)o2)cc1 | -219.7
O=C(Cc1cccs1)N/N=C/C(Br)=C/c1ccccc1 | -258
COc1ccc(Cl)cc1NC(=O)c1cnc2n(c1=O)CCS2 | -78
CN1/C(=C/C(=O)c2ccc(Cl)cc2)Sc2cc3c(cc21)OCO3 | -160
COc1ccccc1/C=C/C(=O)NCCc1ccccn1 | -92
CCOc1ccc2nc(NC(=O)CSC3=NCCS3)sc2c1 | -77
O=C(NCc1nc2ccccc2[nH]1)c1cccs1 | -64
O=S(=O)(c1ccccc1)n1ccc(-c2cnc(-c3ccccc3)s2)n1 | -131
Cc1ccc(C(=O)c2cnc3cc4c(cc3c2S(=O)(=O)c2ccccc2)OCCO4)cc1 | -133
CCC(=O)n1nc(-c2ccc(Cl)cc2)nc1NCc1ccccc1 | -93
O=C(NC(=S)Nc1cccnc1Cl)c1ccc(Cl)cc1 | -154
CCOC(=O)C(=CN=C(N)Nc1nc2ccccc2o1)C(=O)OCC | -119
CCCCCCn1cnc2c(oc3nc4c(cc32)CCCC4)c1=O | -108.2
CCC(=O)c1ccc(OCc2ccc(C(=O)OC)cc2)c(OC)c1 | -75.1
O=C(Nc1ccc2c(c1)OCO2)c1ccc(Br)s1 | -240
c1ccc2nc(-c3ccc(-n4ccnc4)cc3)ccc2c1 | -224
O/C(=C\c1ccc2ccccc2n1)c1ccncc1 | -69
CCn1cc(/C=C/C(=O)Nc2ccc(C)cc2Br)cn1 | -82.0
CCOC(=O)C1(CCc2ccccc2)CCN(C(=O)CCn2cncn2)CC1 | -99.0
c1ccc(-c2onc3cc4c(cc23)OCCO4)cc1 | -167.1
Cc1csc(N/N=C/c2c(F)cccc2Cl)n1 | -74
CSc1ccc(/C=N/NC(=O)c2ccc(O)cc2)cc1 | -116.9
SMILES | aSyn UTR act
O=C(Nc1ccc2nc(C3CC3)n(Cc3ccccc3)c(=O)c2c1)C1CC1 | -251.3
Cc1onc(-c2ccccc2Cl)c1C(=O)NCc1ccco1 | -80.2
CN1CCC(C2(O)c3ccccc3CCc3ccccc32)CC1 | -62
c1ccc(C[n+]2csc3ccccc32)cc1 | -71
Cc1cccc(/C=N/c2sc3c(c2C#N)CCN(Cc2ccccc2)C3)c1O | -74.0
O=C(Nc1ccc(Cl)cn1)Nc1ccc(Cl)cn1 | -77.2
COc1ccc2oc(=O)c(-c3nnc(NCc4ccco4)s3)cc2c1 | -253
Cc1ccccc1N/N=C1\CCCNC1=O | -100
O=[N+]([O-])c1ccc(N/N=C/c2ccccc2)c(F)c1 | -151
CC(/C=N/NC(=O)c1ccccc1C)=C\c1ccccc1 | -136
Cc1cc(C)n(CCc2nc(-c3ccc(-c4ccccc4)cc3)cs2)n1 | -71.3
O=C(c1ccc2ccccc2c1)N1CCc2ccccc21 | -100
Cc1cc(NC(=O)C2COc3ccccc3O2)no1 (centres undefined) | -114.7
Cc1cc(C)nc(Nc2n[nH]c(-c3ccccc3Cl)n2)n1 | -141
CCOC(=O)c1c(C)[nH]c(C(=O)Nc2ccc(C)c(Cl)c2)c1C | -108
O=C(N/C=C/c1ccccc1)c1ccccc1 | -135
N/C(=N\c1nc2ccccc2o1)NC(=O)c1ccc(F)cc1 | -132.5
C=CS(=O)(=O)c1ccc(Oc2ccc(S(=O)(=O)C=C)cc2)cc1 | -108
COC(=O)c1c(C)[nH]c(C(=O)/C=C/c2cccc(Cl)c2)c1C | -232.1
C=C(CC)C(=O)c1ccc(OCC(=O)O)c(Cl)c1Cl | -67
Cc1conc1NC(c1cccs1)c1ccc2cccnc2c1O (centres undefined) | –
Fc1ccccc1NC(=S)N/N=C/c1ccccc1Br | -247.5
O=C(Nc1ccc2c(c1)CCC2)c1cccc(OC(F)F)c1 | -125.6
COc1ccc(C(=O)Nc2ccc(Oc3nc(C)nc4sc(-c5ccccc5)cc34)cc2)cc1OC | -120
COc1cccc(C(=O)NC(=S)Nc2cccnc2)c1 | -153
SMILES | aSyn UTR act
COc1ccc(-c2csc(NC3=NCCCCC3)n2)cc1 | -91
CC1N(C)c2cc(NC(=O)c3ccco3)ccc2C1(C)C (centres undefined) | -81
N/C(=N\OC(=O)COc1cc(Cl)c(Cl)cc1Cl)c1ccccn1 | -150
CCC(=O)Nc1ccc(-c2csc(C)n2)cc1 | -81
Cc1nc(C(C)NC(=O)CCc2nnc(CCCc3ccccc3)o2)c(C)s1 (centres undefined) | -174
COc1ccc(/C=N/Nc2cc(C)nc3ccccc23)cc1 | -85
Cc1nc2ccc(NC(=O)CS(=O)(=O)c3ccccc3)cc2s1 | -101.1
Cc1cc(C)c2cccc(NC(=S)NC(=O)c3ccccc3)c2n1 | -76
C=CCS/C(N)=N\N=C\c1c(O)ccc2ccccc12 | -195
O=C(Nc1cccc2cccnc12)c1ccc2c(c1)OCCO2 | -178
CCCCOC(=O)c1ccc(NC(=O)C2CCCO2)cc1 (centres undefined) | -75
Cc1cc(/C=N/Nc2ncnc(N)c2[N+](=O)[O-])c(C)n1-c1ccccc1 | –
CC(C)c1ccc2[nH]c(O)c(N=NC(=O)c3cccc(S(=O)(=O)Nc4ccc(Cl)cc4)c3)c2c1 | –
CC(=O)Nc1ccc(S(=O)(=O)NC2=C(N3CCN(C)CC3)C(=O)c3ccccc3C2=O)cc1 | –
CCC(=O)Nc1ccc2nc(C3CC3)n(Cc3ccccc3)c(=O)c2c1 | -200.7
COc1ccc(NC(=O)Nc2ccccc2F)cc1Cl | -184.1
CCN(CC)S(=O)(=O)c1ccc(N/N=C/c2ccc(O)cc2O)nc1 | –
C/C(=C\C(=O)c1ccc(Cl)cc1)Nc1ccc(Br)cc1 | -131
COc1ccc2nc(SCC(=O)/C(C#N)=C(\C)N)[nH]c2c1 | -76.0
Cc1c(/N=C(\[O-])Nc2ccc(Br)cc2)sn[n+]1C | –
Cc1cccc(/C(N)=N/OC(=O)c2ccoc2C)c1 | -116
